# proKLK7 act: proKLK7 zymogen activators, primary screen, biochemical, fluorescence intensity; activation, % at 7 µM; AID 652039, 2013; purified proKLK7, EDANS-DABCYL substrate fluorescence; 100% is mature enzyme control, 0% vehicle; 370,000 tested, 0.9% active;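 active = activation above the mean of all tested compounds plus 3 SD, computed per campaign excluding outliers beyond control limits, cut at about 13% in these data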
# ADAM17 inh: ADAM17 inhibitors, primary screen, biochemical, QFRET; Disintegrin and metalloproteinase domain-containing protein 17 (Homo sapiens), P78536; recombinant ADAM17, EDANS/DABCYL FRET peptide cleavage; inhibition, % at 6.95 µM; 370,000 tested, 0.83% active; AID 720648, 2013;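 active = inhibition above the mean of compounds lying between control limits plus 3 SD, set per campaign, cut at about 8.5% in these data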;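 note: 0% = DMSO-only wells as the low control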
# Ecoli rRNA inh: reduced GFP signal of wild-type E. coli, primary screen, bacterial rRNA inhibitor project, GFP/RFP fluorescence, OD600, single point; 350,000 tested, 1.6% active; E. coli WT GFP vs humanized-ribosome RFP mutants, 24 h; active compounds read low; DMSO median 0, no signal -100; GFP signal change (wild-type ribosome), % (no concentration beside the values);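 active = significant combined selectivity score with lowered wild-type GFP, culture density cut under 30%, mutant RFP and density less affected; inactive = any of these conditions unmet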
# ADAM10 inh: human ADAM10 inhibitors, primary screen, biochemical, QFRET, HTS. recombinant ADAM10, EDANS/DABCYL FRET peptide cleavage, 3 h. inhibition, % at 7 µM. 370,000 tested, 0.62% active;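 active = inhibition above a per-campaign cutoff equal to the mean of compounds falling between control-based bounds plus 3 SD, cut at about 20% in these data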;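 note: 0% = DMSO wells while the 100% control is not disclosed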
# Target sequence (O14672 214-748 limits assumed): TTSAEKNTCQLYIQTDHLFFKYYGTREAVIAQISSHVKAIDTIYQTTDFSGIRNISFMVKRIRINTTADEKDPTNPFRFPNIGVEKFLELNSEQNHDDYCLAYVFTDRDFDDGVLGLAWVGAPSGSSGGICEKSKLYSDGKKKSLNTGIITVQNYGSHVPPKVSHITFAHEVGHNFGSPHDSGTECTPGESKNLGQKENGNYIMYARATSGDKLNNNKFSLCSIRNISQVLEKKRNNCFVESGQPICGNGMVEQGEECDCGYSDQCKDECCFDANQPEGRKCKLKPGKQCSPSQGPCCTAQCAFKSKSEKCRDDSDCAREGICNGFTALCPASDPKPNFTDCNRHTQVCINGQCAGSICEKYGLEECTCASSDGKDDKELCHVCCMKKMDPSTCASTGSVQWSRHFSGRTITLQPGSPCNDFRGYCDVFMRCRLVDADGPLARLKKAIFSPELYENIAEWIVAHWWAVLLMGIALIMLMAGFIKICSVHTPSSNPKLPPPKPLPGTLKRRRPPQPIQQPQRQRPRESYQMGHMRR
# FGF22 binding: binders of human FGF22 protein, primary screen, FGF22 synaptogenesis inhibitor project, biophysical, thermal shift, single point; recombinant FGF22 thermal shift, SYPRO orange fluorescence; percent of sucrose octasulfate shift, DMSO zero; AID 651658, 2012; 340,000 tested, 1.5% active; activity (Tm shift, normalised), % at 9.99 µM;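 active = mean Tm shift, scaled 0 neutral to 100 positive control, at about 1.3% or above, every replicate too, limit read from the data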
# The depositor's hits bear a star; . = no result shown; ! = repeats disagree. Compounds with a hit are over-represented: about 3.8% of the library has one in this group of screens.
SMILES,proKLK7 act,ADAM17 inh,Ecoli rRNA inh,ADAM10 inh,FGF22 binding
C/C=C/c1ccc(C2[C@@H]3CN(C(=O)C4CCC4)C[C@H]2N3)cc1 (stereo not given in full),.,.,1,.,0
COc1cc2c(C(=O)O)c(C)n(C)c2cc1Br,0,-1,18,2,43*
CC(=O)Nc1ccc(C(=O)OCC(=O)Nc2ccc(Cl)cc2C(=O)c2ccccc2)cc1,0,-2,.,4,.
CCCc1nc2ccccc2c(=O)n1-c1ccccc1OC,1,-2,.,10,.
O=Cc1cn(Cc2ccccc2F)c2ccccc12,0,-2,-25*,0,0
O=Cc1cn(CCCOc2ccccc2)c2ccccc12,0,2,-49*,7,0
COc1cc2c(C(=O)N3CCN(C)CC3)c(C)n(C)c2cc1Br,0,-9,.,-18,.
Cc1ccsc1C(=O)C1CCCN(Cc2cnc(N3CCCC3)s2)C1 (stereo not given),0,2,-11,0,44*
CCCN1[C@@H]2Cn3c(ccc(-c4cccc(C(=O)N(C)C)c4)c3=O)[C@H]1[C@@H](C(=O)OC)[C@@H]2CO,.,.,1,.,1
COC(=O)C1C(O)C(C)C(O)C(C)/C=C\C=C(/C)C(=O)Nc2c(C)c(OC(C)=O)c3c(c2O)C(=O)C(C)=C2OCOC(=C23)/C(C)=C/C(C)(O)C(O)C(C)C1O (stereo not given),0,-5,-17*,-8,0
O=C(O)C1C2c3ccccc3C(c3ccccc32)C1C(=O)Nc1ccccc1 (stereo not given),0,-4,-7,-1,0
COC(=O)[C@@H]1[C@@H](CO)[C@@H]2Cn3c(ccc(C4=CCCC4)c3=O)[C@H]1N2Cc1ccccn1,.,.,1,.,0
O=C(Cc1cccnc1)N1CCCCN2[C@@H](CO)[C@H](c3ccc(C#CC4CC4)cc3)[C@@H]2C1,.,.,.,.,-1
Cc1ccc(C(O)(C(=O)NNC(=O)CN2CCN(C)CC2)c2ccc(C)cc2)cc1,-1,-2,16,3,44*
CC(C)NC(=O)N1C[C@@H]2N[C@H](C1)C2c1ccccc1 (stereo not given in full),.,.,1,.,.
COC(=O)[C@@H]1[C@@H](CO)[C@@H]2Cn3c(ccc(C4=CCCC4)c3=O)[C@H]1N2S(=O)(=O)c1cn(C)cn1,.,.,4,.,0
COc1ccc(SCC2CN(C)CCC2c2ccc(F)cc2)cc1 (stereo not given),0,1,-33*,8,0
CC(=O)C1C(N2CC2)CC2C3CC=C4CC(O)CCC4(C)C3CCC21C (stereo not given),0,1,-12,13,44*
CN1[C@@H]2CN(CC3CC3)C[C@H]1C2c1ccc(Br)cc1 (stereo not given in full),.,.,-7,.,.
Cc1cccc(Cn2cc(C=O)c3ccccc32)c1,1,3,-13,8,0
COc1cccc(C2CCN(C)C2)c1 (stereo not given),-1,-8,-1,-14,0
COc1ccc(N2C(=O)C(=O)N(c3ccc(OC)cc3)P2(=O)N(CCCl)CCCl)cc1,0,-3,10,-11,43*
O=Cc1cn(Cc2c(F)cccc2Cl)c2ccccc12,0,-1,-27*,-2,0
CCCCCCC(=O)c1c(O)n(-c2ccc(OC)cc2)c(=O)[nH]c1=O (tested in a mixture with another compound),0,-2,-20*,1,0
CC(C)CC#Cc1ccc([C@H]2[C@H](CO)N3CCCCN(C(=O)Cc4ccccn4)C[C@@H]23)cc1,.,.,-3,.,0
SMILES,proKLK7 act,ADAM17 inh,Ecoli rRNA inh,ADAM10 inh,FGF22 binding
O=C(/C=C/C=C/c1ccccc1)CC1(O)C(=O)Nc2ccccc21 (stereo not given),0,-3,-13,-11,43*
CC(=O)N1C[C@@H]2C(c3ccccc3)[C@H](C1)N2C (stereo not given in full),.,.,1,.,.
Fc1cccc(CN2CCN(c3ccc(Cl)cc3)CC2)c1,0,-2,-14,3,0
COc1cccc(-c2ccc3n(c2=O)C[C@@H]2[C@@H](CO)[C@H](C(=O)O)[C@H]3N2Cc2ccccc2F)c1,.,.,3,.,.
C[C@@H]1CN([C@H](C)CO)C(=O)CCCn2nncc2CO[C@H]1CN(C)C(=O)Oc1ccc2ccccc2c1,-1,-4,-3,-10,43*!
CCCNC(=O)[C@H]1[C@H](CO)[C@H]2Cn3c(cccc3=O)[C@@H]1N2CCC,.,.,3,.,0
OC(c1ccccc1)(c1ccccc1)C1CN2CCC1CC2 (stereo not given),0,1,15,7,44*
C=CCN1[C@@H]2CN(S(C)(=O)=O)C[C@H]1C2c1ccccc1 (stereo not given in full),.,.,-1,.,.
C[C@]12CC[C@H](O)CC1=CCC1C2CC[C@@]2(C)C1C[C@@H](O)[C@@H]2O (stereo not given in full),0,-1,2,-12,0
C=CCN1[C@@H]2CN(C(=O)NC(C)C)C[C@H]1C2c1ccc(Br)cc1 (stereo not given in full),.,.,0,.,.
COc1ccccc1-n1c(Cc2ccccc2)nc2ccccc2c1=O,0,1,-22*,3,1
COc1ccc(-n2c(-c3ccc(C)cc3)nc3ccccc3c2=O)cc1,0,2,-27*,2,0
COc1cccc(N2CCN(Cc3cccc(Cl)c3)CC2)c1,.,.,-24*,.,0
O=C(COC(=O)c1ccc(O)cc1)Nc1ccc(Cl)cc1C(=O)c1ccccc1,0,8,-43*,16,0
O=Cc1cn(Cc2cccc([N+](=O)[O-])c2)c2ccccc12,0,2,-21*,8,1
COc1cccc(N2CCN(Cc3ccc(Cl)cc3)CC2)c1,.,.,-33*,.,0
COc1cccc(CC(=O)N2CCN(Cc3cccc(Cl)c3)CC2)c1,0,1,-8,15,42
Cc1cccc(C(O)(C(=O)NNC(=O)CN2CCN(C)CC2)c2cccc(C)c2)c1,0,-1,15,2,0
COC(=O)[C@@H]1[C@@H](CO)[C@@H]2Cn3c(ccc(-c4ccncc4)c3=O)[C@H]1N2S(=O)(=O)c1ccccc1F,.,.,3,.,0
CCOc1ccc(NC(=O)C2C3c4ccccc4C(c4ccccc43)C2C(=O)O)cc1 (stereo not given),0,-2,-34*,-4,1
